The term Inhibition denotes the relative decrease from the control value, in per cent.

Data on 39 compounds can be found in ChEMBL document CHEMBL4513146, “CO-ADD screening of Karazin Kharkiv National University (Ukraine) compounds”.

Potency and affinity values are given separately.

One assay relates to Staphylococcus aureus. As to conditions: Concentration 32 ug.mL-1;; ASSAY_TEST Inhibition of Bacterial Growth; detection method Absorption (OD600); MEDIA CAMHB; plate type 384well; NBS; CORNING #3640; time 18 hr.
Consider `CCCN(C)c1nccn2c(=O)n(CC(=O)Nc3ccc(OC)c(Cl)c3)nc12`, for which the Inhibition was determined as 16.13%.
The same measure, in the same setting: under `O=S(=O)(c1ccc2nncn2c1)N(Cc1ccccc1)c1ccc(F)c(F)c1` stands -0.12%.
For `COc1ccc(-c2cc3c4nnc(SCC(=O)NCc5ccc(Cl)cc5)n4ccn3n2)cc1`, the Inhibition is listed as -1.89%.
Same read-out and setting: the figure for `CCC(C)NC(=O)c1ccc2c(=O)n(CCC(C)C)c3nn(CC#N)c(=O)n3c2c1` (stereo not drawn) is 11.05%.
On the same count and under the same terms, the figure for `Cc1ccccc1CSc1nnc2c(=O)n(-c3ccc(F)cc3)ccn12` is 16.33%; for `Cc1ccc(-c2cc3c4nnc(SCC(=O)Nc5cccc(Cl)c5C)n4ccn3n2)cc1` it is -6.47%.
Regarding `Cc1cc(C)cc(Oc2nc3ccccc3n3c(=O)n(CC(=O)Nc4ccc5c(c4)OCO5)nc23)c1`, the Inhibition worked out at 0.02%.
Still for that read-out and setting: the figure for `O=C(CSc1nc2ccccc2n2cnnc12)Nc1ccc2c(c1)OCCO2` is 6.86%.
Same read-out and setting: under `CCOc1ccc(NC(=O)Cn2nc3c4cc(-c5ccc(C)cc5)nn4ccn3c2=O)cc1` stands 9.82%; under `CCc1nnc2c(S(=O)(=O)N(Cc3cccc(F)c3)c3ccc(F)cc3)cccn12`, -7.77%.
Consider `CC(C)CCNC(=O)CSc1nnc2c3cc(-c4ccccc4)nn3ccn12`, for which the Inhibition was 4.29%.
Still for that read-out and setting: the figure for `COc1ccccc1-n1ccn2c(SCC(=O)Nc3ccc(F)cc3F)nnc2c1=O` is -4.28%; for `Cc1cc(C)cc(N(Cc2ccccc2)S(=O)(=O)c2cccn3c(C)nnc23)c1` it is -1.33%; for `COc1ccc(NC(=O)Cn2nc3ccc(SC(C)(C)C)nn3c2=O)cc1Cl` it is -0.4%.
On the same count and under the same terms, the figure for `CCCCOc1ccc(-c2cc3c4nnc(SCC(=O)Nc5c(C)cccc5CC)n4ccn3n2)cc1` is -40.6%.
On the same count and under the same terms, under `COC(=O)c1ccc(NC(=O)CSc2nc3ccccc3n3c(C(C)C)nnc23)cc1` stands 12.04%; under `CC(C)c1ccc(N(Cc2ccccc2F)S(=O)(=O)c2cccn3cnnc23)cc1`, 2.39%.
Regarding `CCOC(=O)c1ccccc1NC(=O)Cn1nc2c(Oc3ccccc3)nccn2c1=O`, the Inhibition came out at 12.16%.
Still for that read-out and setting: under `O=C(CSc1nnc2c(=O)n(-c3ccccc3)ccn12)NCc1ccc(Cl)cc1` stands 9.66%; under `Cc1cc2nn(CC(=O)Nc3ccccc3F)c(=O)n2c(Nc2ccc(F)c(C)c2)n1`, 11.73%; under `CCCNC(=O)Cn1nc2n(Cc3cccs3)c(=O)c3sccc3n2c1=O`, 6.83%.
Same read-out and setting: the figure for `Cc1cccc(C)c1NC(=O)Cn1nc2c(N3CCSCC3)nc3ccccc3n2c1=O` is -9.27%; for `CCOC(=O)c1ccccc1NC(=O)Cn1nc2c(Oc3cccc(C)c3C)nccn2c1=O` it is 5.11%.
Consider `Cc1cccc(Sc2nc3ccccc3n3c(=O)n(CC(=O)Nc4c(C)cc(C)cc4C)nc23)c1`, for which the Inhibition is recorded as 8.94%.
In the case of `COc1cccc(-n2ccn3c(SCC(=O)c4c[nH]c5ccccc45)nnc3c2=O)c1`, the Inhibition was 3.92%.
For `CCc1nnc2c(S(=O)(=O)N(Cc3cccc(OC)c3)c3ccc(F)cc3)cccn12`, the Inhibition is listed as -5.69%.
Same read-out and setting: under `COc1ccc(NC(=O)Cn2nc3nc(N4CCOCC4)ccn3c2=O)cc1F` stands -2.35%; under `COc1ccc(OC)c(NC(=O)Cn2nc3c(Sc4ccccc4)nc4ccccc4n3c2=O)c1`, 6.17%; under `CCC(Sc1nnc2c(=O)n(-c3cccc(OC)c3)ccn12)C(=O)Nc1cc(C)ccc1C` (stereo not drawn), 5.06%.
The same measure, in the same setting: the figure for `CCc1cccc(NC(=O)Cn2nc3nc(N4CCCCCC4)ccn3c2=O)c1` is 0.41%; for `Cc1ccc(NC(=O)Cn2nc3c(Oc4ccccc4C)nccn3c2=O)cc1F` it is 8.06%; for `Cc1cc(C)c(NC(=O)CSc2nnc3c4cc(-c5ccccc5)nn4ccn23)c(C)c1` it is 6.45%.
Take `CCOC(=O)N1CCN(C(=O)CCc2nnc3c4cc(-c5ccc(F)cc5)nn4ccn23)CC1`: the Inhibition came out at 10.85%.
Take `CCc1nnc2ccc(S(=O)(=O)N(Cc3ccc(F)cc3)c3ccccc3)cn12`: the Inhibition is -1.95%.
Take `COc1ccccc1N1CCN(C(=O)CSc2nnc3c(=O)n(-c4ccccc4)ccn23)CC1`: the Inhibition came out at 3.83%.
As for `COc1cccc(CN(c2ccc(C)c(F)c2)S(=O)(=O)c2ccc3nncn3c2)c1`, the Inhibition is -7.58%.
Take `COc1cccc(-n2ccn3c(SCC(=O)Nc4ccc(C(C)C)cc4)nnc3c2=O)c1`: the Inhibition came out at 0.38%.
As to `Cc1ccc(Sc2nccn3c(=O)n(CC(=O)N4CCN(c5ccccc5F)CC4)nc23)c(C)c1`, the Inhibition is recorded as 2.97%.
Same read-out and setting: the figure for `CCc1cccc(NC(=O)Cn2nc3ccc(SC4CCCCC4)nn3c2=O)c1` is 13.65%.

The next assay concerns Escherichia coli. As to conditions: Concentration 32 ug.mL-1;; ASSAY_TEST Inhibition of Bacterial Growth; detection method Absorption (OD600); MEDIA CAMHB; plate type 384well; NBS; CORNING #3640; time 18 hr.
`CCCN(C)c1nccn2c(=O)n(CC(=O)Nc3ccc(OC)c(Cl)c3)nc12`: the Inhibition is recorded as -1.22%.
Still for that read-out and setting: under `O=S(=O)(c1ccc2nncn2c1)N(Cc1ccccc1)c1ccc(F)c(F)c1` stands -6.68%.
On the same count and under the same terms, under `COc1ccc(-c2cc3c4nnc(SCC(=O)NCc5ccc(Cl)cc5)n4ccn3n2)cc1` stands -4.94%; under `CCC(C)NC(=O)c1ccc2c(=O)n(CCC(C)C)c3nn(CC#N)c(=O)n3c2c1` (stereo not drawn), -1.24%; under `Cc1ccccc1CSc1nnc2c(=O)n(-c3ccc(F)cc3)ccn12`, -5.51%.
The same measure, in the same setting: the figure for `Cc1ccc(-c2cc3c4nnc(SCC(=O)Nc5cccc(Cl)c5C)n4ccn3n2)cc1` is -2.31%; for `Cc1cc(C)cc(Oc2nc3ccccc3n3c(=O)n(CC(=O)Nc4ccc5c(c4)OCO5)nc23)c1` it is -5.83%; for `O=C(CSc1nc2ccccc2n2cnnc12)Nc1ccc2c(c1)OCCO2` it is 5.63%.
Regarding `CCOc1ccc(NC(=O)Cn2nc3c4cc(-c5ccc(C)cc5)nn4ccn3c2=O)cc1`, the Inhibition came to 2.19%.
The same measure, in the same setting: the figure for `CCc1nnc2c(S(=O)(=O)N(Cc3cccc(F)c3)c3ccc(F)cc3)cccn12` is -5%.
Take `CC(C)CCNC(=O)CSc1nnc2c3cc(-c4ccccc4)nn3ccn12`: the Inhibition was determined as 0.66%.
Still for that read-out and setting: the figure for `COc1ccccc1-n1ccn2c(SCC(=O)Nc3ccc(F)cc3F)nnc2c1=O` is 0.2%; for `Cc1cc(C)cc(N(Cc2ccccc2)S(=O)(=O)c2cccn3c(C)nnc23)c1` it is -7.5%.
Take `COc1ccc(NC(=O)Cn2nc3ccc(SC(C)(C)C)nn3c2=O)cc1Cl`: the Inhibition is on record as -6.93%.
The same measure, in the same setting: the figure for `CCCCOc1ccc(-c2cc3c4nnc(SCC(=O)Nc5c(C)cccc5CC)n4ccn3n2)cc1` is -38.25%; for `COC(=O)c1ccc(NC(=O)CSc2nc3ccccc3n3c(C(C)C)nnc23)cc1` it is -0.7%.
With `CC(C)c1ccc(N(Cc2ccccc2F)S(=O)(=O)c2cccn3cnnc23)cc1`, the Inhibition is given as -0.79%.
For `CCOC(=O)c1ccccc1NC(=O)Cn1nc2c(Oc3ccccc3)nccn2c1=O`, the Inhibition came out at 1.14%.
Same read-out and setting: the figure for `O=C(CSc1nnc2c(=O)n(-c3ccccc3)ccn12)NCc1ccc(Cl)cc1` is -0.23%.
Same read-out and setting: under `Cc1cc2nn(CC(=O)Nc3ccccc3F)c(=O)n2c(Nc2ccc(F)c(C)c2)n1` stands -0.72%; under `CCCNC(=O)Cn1nc2n(Cc3cccs3)c(=O)c3sccc3n2c1=O`, -4.01%.
`Cc1cccc(C)c1NC(=O)Cn1nc2c(N3CCSCC3)nc3ccccc3n2c1=O`: the Inhibition was -7.41%.
Same read-out and setting: under `CCOC(=O)c1ccccc1NC(=O)Cn1nc2c(Oc3cccc(C)c3C)nccn2c1=O` stands -6.35%; under `Cc1cccc(Sc2nc3ccccc3n3c(=O)n(CC(=O)Nc4c(C)cc(C)cc4C)nc23)c1`, -2.19%.
Still for that read-out and setting: under `COc1cccc(-n2ccn3c(SCC(=O)c4c[nH]c5ccccc45)nnc3c2=O)c1` stands -5.66%; under `CCc1nnc2c(S(=O)(=O)N(Cc3cccc(OC)c3)c3ccc(F)cc3)cccn12`, -8.61%; under `COc1ccc(NC(=O)Cn2nc3nc(N4CCOCC4)ccn3c2=O)cc1F`, -9.58%.
As for `COc1ccc(OC)c(NC(=O)Cn2nc3c(Sc4ccccc4)nc4ccccc4n3c2=O)c1`, the Inhibition is on record as -0.83%.
Still for that read-out and setting: under `CCC(Sc1nnc2c(=O)n(-c3cccc(OC)c3)ccn12)C(=O)Nc1cc(C)ccc1C` (stereo not drawn) stands -5.33%; under `CCc1cccc(NC(=O)Cn2nc3nc(N4CCCCCC4)ccn3c2=O)c1`, -5.25%.
Take `Cc1ccc(NC(=O)Cn2nc3c(Oc4ccccc4C)nccn3c2=O)cc1F`: the Inhibition is -0.85%.
Same read-out and setting: the figure for `Cc1cc(C)c(NC(=O)CSc2nnc3c4cc(-c5ccccc5)nn4ccn23)c(C)c1` is -2.49%; for `CCOC(=O)N1CCN(C(=O)CCc2nnc3c4cc(-c5ccc(F)cc5)nn4ccn23)CC1` it is 2.2%.
Take `CCc1nnc2ccc(S(=O)(=O)N(Cc3ccc(F)cc3)c3ccccc3)cn12`: the Inhibition is reported as -12.51%.
With `COc1ccccc1N1CCN(C(=O)CSc2nnc3c(=O)n(-c4ccccc4)ccn23)CC1`, the Inhibition is -6.8%.
Consider `COc1cccc(CN(c2ccc(C)c(F)c2)S(=O)(=O)c2ccc3nncn3c2)c1`, for which the Inhibition is -16.33%.
Still for that read-out and setting: under `COc1cccc(-n2ccn3c(SCC(=O)Nc4ccc(C(C)C)cc4)nnc3c2=O)c1` stands -24.97%; under `Cc1ccc(Sc2nccn3c(=O)n(CC(=O)N4CCN(c5ccccc5F)CC4)nc23)c(C)c1`, -4.29%.
In the case of `CCc1cccc(NC(=O)Cn2nc3ccc(SC4CCCCC4)nn3c2=O)c1`, the Inhibition is listed as -0.36%.
